Screens (PubChem BioAssay)
aDG glyco act – increases alpha dystroglycan glycosylation. Pro5-aDG cells, alpha-DG glycosylation AlphaScreen (IIH6); 0% Pro5, 100% B10-LARGE cell signal. activation, % at 10 µM. 0.22% of 360,000 active. AID 624168;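 active = activation of at least 8% versus controls, or a plate z-score of at least 8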;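 note: Pro5 are CHO cells carrying HIG-tagged alpha-DG that lacks glycosylation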
CRFR2-BP ag – agonists of human CRF-binding protein/CRF-R2 receptor complex; HEK293 CRF-R2/CRF-BP, calcium dye fluorescence (FLIPR); percent of saturating CRF peptide response; 0.46% of 350,000 active; activation, % at 13.2 µM;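 active = activation of at least 50%, plus an integration ratio under a set limit after plate pattern correction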
CRFBP-R2 block – blocks CRF-induced signaling of the CRF-BP/CRF-R2 complex; inhibition, % at 11.8 µM; HEK293 CRF-R2/CRF-BP, CRF-induced calcium fluorescence; 0.59% of 350,000 active;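 active = inhibition of the ligand-induced calcium signal above about 50% at the single tested concentration, limit read from the data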
Cardio protect – myocardial damage modulation in H9c2 cells. protection from H2O2 cell death, % at 20 µM. H9c2 cardiomyocytes, H2O2 injury protection, ATPLite, 2 h. AID 588492. 0.63% of 360,000 active;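 active = compounds giving at least 50% protection of heart cells from peroxide-induced death in the single-dose screen, raw or plate-pattern-corrected value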
PfG6PD inh – PfG6PD (Plasmodium falciparum) enzyme inhibition. PfGluPho enzyme, NADPH resazurin-diaphorase fluorescence. inhibition, % at 20 µM. 0.78% of 350,000 active;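 active = inhibition reaching at least a set limit at 20 µM in the primary screen, cut at about 59% in these data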
FAS-TE inh – blocks the thioesterase domain of human fatty acid synthase. 0.67% of 360,000 active. inhibition, % at 15 µM. recombinant FAS-TE, OMFH fluorogenic substrate, fluorescence endpoint. P49327;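 active = compounds whose normalised, plate-corrected inhibition of enzyme fluorescence in the single-dose primary screen is 50% or more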
PfGluPho conf – confirmation of Plasmodium falciparum G6PD inhibitors; shares compounds with PfG6PD inh; recombinant PfGluPho, NADPH-diaphorase-resazurin fluorescence; inhibition, % at 20 µM; 34% of 2,400 active;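 active = inhibition of at least 50% at 20 µM in any single replicate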
Diaph ctr 10uM – counter-screen for P. falciparum G6PD inhibitors: diaphorase inhibitors, oxidizers; diaphorase-coupled resazurin reduction, fluorescence, NADPH 10 uM; inhibition, % at 20 µM; shares compounds with PfG6PD inh; 39% of 820 active;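 active = average inhibition reaching 50% or more with the compound at 20 µM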;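 note: resorufin red fluorescence formed as diaphorase reduces resazurin using NADPH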
Diaphorase 30uM – diaphorase inhibition or oxidation at 30 uM NADPH | shares compounds with PfG6PD inh | Diaphorase/resazurin coupled assay, resorufin fluorescence | inhibition, % at 20 µM | 29% of 820 active;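 active = inhibition averaging 50% or more, tested at 20 µM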
A number is an active result; 0 = inactive; - = no result shown. In the library only some 3.2% were active in any assay of this set; here they are far more common.

SMILES	aDG glyco act	CRFR2-BP ag	CRFBP-R2 block	Cardio protect	PfG6PD inh	FAS-TE inh	PfGluPho conf	others
O=[N+]([O-])c1ccc2nc(/C=C/c3ccc(Cl)cc3)[nH]c2c1	0	0	0	0	62.2	0	0
S=c1[nH]c2ccccc2n2cccc12	0	0	0	0	0	0	-
Cc1oc2c(c1C(=O)c1ccc(Cl)cc1)C(=O)C(=O)c1ccccc1-2	0	0	0	0	117	0	88	Diaph ctr 10uM=83;Diaphorase 30uM=77
CC(=O)Nc1cc([N+](=O)[O-])ccc1OCc1ccccc1	0	0	0	0	72	0	50	Diaph ctr 10uM=0;Diaphorase 30uM=0
Cc1ccc(Cc2c(-c3ccc(Br)cc3)nc3cc(C)ccn23)cc1	0	0	0	0	108.7	0	0
C#CCOCCOCCOCCNc1nc(N2CCN(C(=O)CCCCCCCCCCNC(=O)[C@H](CCCCN)n3cc(C[C@@H](C)CC)nn3)CC2)nc(N2CCN(C(=O)CCCCCCCCCCNC(=O)[C@H](CCCCN)n3cc(C[C@@H](C)CC)nn3)CC2)n1	0	91.5	0	0	73.8	0	0
O=C(CSc1nnc(CNC(=O)c2ccco2)o1)Nc1ccccc1F	0	0	0	0	0	0	-
COCCn1ccc2c(OCC(=O)NCc3ccc(C)cc3)cccc2c1=O	0	0	0	0	0	0	-
CCOC(=O)C1=C(COC(=O)c2ccco2)NC(=O)NC1CC (stereo unspecified)	0	0	0	0	0	0	-
CC(=O)N1CCc2cc(S(=O)(=O)NCCC(=O)NC3CCCCCC3)ccc21	0	0	0	0	0	0	-
CCC(C)c1ccc(NC(=O)COC(=O)c2nc3nccc(C)n3n2)cc1 (stereo unspecified)	0	0	0	0	0	0	-
Cc1ccc(C)c(NC(=O)CN(C)C(=O)c2ccc3[nH]c4c(c3c2)CC(C)CC4)c1 (stereo unspecified)	0	0	0	0	70.5	0	0
CS(=O)(=O)c1ccc(N)c(SSc2cc(S(C)(=O)=O)ccc2N)c1	0	0	0	0	97.0	0	99.1	Diaph ctr 10uM=0;Diaphorase 30uM=0
O=C(CCS(=O)(=O)c1ccc(F)cc1)N1CCOCC1	0	0	0	0	0	0	-
O=C1C=CC2=C3c4cc(O)c(O)cc4CC3(O)COC2=C1O (stereo unspecified)	0	0	0	0	81.3	0	68.5	Diaph ctr 10uM=0;Diaphorase 30uM=0
CN(CC(=O)Nc1cccc(F)c1)C(=O)CCCN1C(=O)c2cccc3cccc(c23)C1=O	0	0	0	0	0	0	-
COc1ccc(CCC(=O)NCC23CC4CC(CC(C4)C2)C3)cc1	0	0	0	0	0	0	-
Nc1c(C(=O)N2CCCCC2)sc(=S)n1-c1ccccc1	0	0	0	0	78.8	0	0
Cc1cc2cc3c(cc2nc1SCC(=O)N1c2ccccc2CC1C)OCO3 (stereo unspecified)	0	0	0	0	0	0	-
CC(NC(=O)c1ccco1)c1nc(-c2ccc(C(C)(C)C)cc2)no1 (stereo unspecified)	0	0	0	0	66.4	0	0
N=c1c(S(=O)(=O)c2ccccc2)cc2c(=O)n3ccccc3nc2n1C1CCCCC1	0	0	0	0	0	0	-
COc1ccc(CC(=O)Nc2cc(S(=O)(=O)Nc3ccc(OC)cc3)ccc2OC)cc1	0	0	0	0	0	0	-
Nc1nonc1-n1nnc(C(=O)N/N=C/c2cccc(Cl)c2)c1-c1cccs1	0	0	0	0	125.9	0	97.6	Diaph ctr 10uM=93.5;Diaphorase 30uM=75.3
CC(C)(C)c1ccc(-c2noc(CNC(=O)c3ccco3)n2)cc1	0	0	0	0	0	0	-
CCOc1ccc(C2C3=C(CC(C)(C)CC3=O)N(CCCOC)C3=C2C(=O)CC(C)(C)C3)cc1OC	0	0	0	0	0	0	-
SMILES	aDG glyco act	CRFR2-BP ag	CRFBP-R2 block	Cardio protect	PfG6PD inh	FAS-TE inh	PfGluPho conf	others
O=C(Nc1nc2ccccc2s1)Nc1ccc(F)cc1F	0	0	0	0	0	0	-
CC(Sc1ccc(S(=O)(=O)N2CCOCC2)cn1)c1ccccc1Cl (stereo unspecified)	0	0	0	0	0	0	0
O=[N+]([O-])c1ccc(C(O)CN2CCN(c3ccccc3)CC2)cc1 (stereo unspecified)	0	0	0	0	0	0	-
COc1ccc(/C(O)=C2/C(=O)C(=O)N(CCN(C)C)C2c2cccnc2)cc1C (stereo unspecified)	0	94	0	0	0	0	-
CCN=C1S/C(=C\c2cn(CC)c3ccccc23)C(=O)N1CC	0	0	0	0	0	0	-
CCn1cc(S(=O)(=O)Nc2cc(F)ccc2C)cn1	0	0	0	0	0	0	-
COCC(C)NC(=O)c1nn(Cc2ccccc2)c(=O)c2ccccc12 (stereo unspecified)	0	0	0	0	0	0	-
O=C(c1ccc(N2C(=O)CCC2=O)cc1)N1CCCSC1=Nc1ccccc1	0	0	0	0	0	0	-
O=C1OC2(c3ccccc31)c1ccccc1-c1ccccc12	0	0	0	0	84.1	0	0
CO/N=C\CC(=O)Nc1ccc(Cl)cc1Cl	0	0	0	0	0	0	-
COc1ccc(/C=C/c2nc3ccccc3n2C)cc1	0	0	0	0	72.7	0	56.4	Diaph ctr 10uM=0;Diaphorase 30uM=0
O=C(O)c1ccc(S(=O)(=O)c2ccc3c(c2)C(=O)N(NC(=O)c2cccnc2)C3=O)cc1	0	0	0	0	0	0	-
C#CCOCCOCCOCCNc1nc(N2CCN(C(=O)CCCCCCCCCCNC(=O)[C@H](CCCCN)n3cc(CCO)nn3)CC2)nc(N2CCN(C(=O)CCCCCCCCCCNC(=O)[C@@H]([C@H](C)O)n3cc(C)nn3)CC2)n1	0	0	0	0	66.0	0	0
Cc1ccc(S(=O)(=O)Oc2cccc(/C=N/Nc3ccc(C(=O)O)cc3)c2)cc1	0	0	0	0	97.6	0	67.1	Diaph ctr 10uM=60.3;Diaphorase 30uM=0
CC(C)(C)c1nnc(NC(=O)c2ccc(Cl)nc2)s1	0	0	0	0	102.7	0	95.1	Diaph ctr 10uM=80.8;Diaphorase 30uM=62.3
COCCNC(=S)N1CCc2cc(OC)c(OC)cc2C1c1cccs1 (stereo unspecified)	0	0	0	0	0	0	-
Cc1ccc(/C=N/NC(=O)c2c(-c3ccccc3)noc2C)o1	0	0	0	0	0	0	-
CC(=O)c1ccc(NC(=O)C2CCN(S(=O)(=O)c3cccc4nonc34)CC2)cc1	0	0	0	0	0	0	-
Nc1nonc1-n1nnc(C(=O)N/N=C/c2cccc(F)c2)c1-c1ccc2c(c1)OCO2	0	0	0	0	105.8	0	85.1	Diaph ctr 10uM=74.7;Diaphorase 30uM=65.1
CC1(C)ON=C(c2ccc(C(F)(F)F)cc2)NC1=O	0	-	-	0	-	0	-
CCN1CCN(c2ccc(S(=O)(=O)N3CCCCC3)cc2NC(=O)c2cc3ccccc3o2)CC1	0	0	0	0	0	0	-
O=C(Nc1cc(S(=O)(=O)N2CCOCC2)ccc1N1CCCCC1)c1ccccc1Br	0	0	0	0	68	0	0
COc1ccc(/C=N/Nc2nnc(C)n2N)cc1OC	0	0	0	0	61.2	0	0
CC(C)C(=O)Nc1cc(S(=O)(=O)N2CCOCC2)ccc1N1CCCCC1	0	0	0	0	61	0	0
